From PubChem BioAssay (Tox21)
Results filed as inconclusive are left out. Activity calls are given as the source filed them. Unless noted, calls follow the shape of the dose curve; as a rule, active = well fitted curve in the direction sought with a large enough effect in the repeat runs; inconclusive = weak or mixed curves; inactive = no such curve, though single readings can be large; an effect the other way counts as inactive or inconclusive.

Tests used:
[1] = Human pregnane X receptor (PXR) small molecule agonists, qHTS cell viability counter screen (AID 1346977); also: nearly all actives have a fitted effect of over 50% in size; also: potency is read from the fitted curve at half-maximal effect
Summary of the method: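 Measures live-cell protease fluorescence (CellTiter-Fluor) in PXR-Luc HepG2 cells treated 24hr with compounds at 37C. Cells had 5hr to attach before pin transfer of DMSO solutions.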

[2] = Caspase-3/7 induction in HepG2 cells by small molecules, qHTS assay (AID 1346978); also: nearly all actives have a fitted effect of over 15% in size
Summary of the method: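 Wild-type HepG2 cells, 2,000/well, settled 5 hr at 37 C and 5% CO2, then compound-treated for 17 hr; caspase-3/7 activity read by luminescent Caspase-Glo 3/7 after 30 min at room temperature.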

[3] = Caspase-3/7 induction in CHO-K1 cells by small molecules, qHTS cell viability counter screen (AID 1346979); also: nearly all actives have a fitted effect of over 35% in size; also: potency is read from the fitted curve at half-maximal effect
Summary of the method: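 In the same wells as the caspase read, viability of compound-treated wild-type CHO-K1 cells was assessed using CellTiter-Fluor, added after 16hr at 37C and measured by fluorescence following 1hr further incubation.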

[4] = Caspase-3/7 induction in CHO-K1 cells by small molecules, qHTS assay (AID 1346980); also: nearly all actives have a fitted effect of over 15% in size
Summary of the method: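 Wild-type CHO-K1 cells exposed to compounds for 17hr at 37 C, 5% CO2. Caspase-3/7 activity then measured by Caspase-Glo 3/7 luminescence after 30min at room temperature.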

[5] = Caspase-3/7 induction in HepG2 cells by small molecules, qHTS cell viability counter screen (AID 1346981); also: nearly all actives have a fitted effect of over 30% in size; also: potency is read from the fitted curve at half-maximal effect
Summary of the method: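 Cell viability is measured as a cytotoxicity counter screen alongside the Caspase-Glo 3/7 readout in identical wells. Wild-type HepG2 cells are treated with test compounds for 16 hr at 37 C before CellTiter-Fluor addition and a 1-hr incubation.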

[6] = molecular target: Nuclear receptor subfamily 1 group I member 2 (Homo sapiens) (UniProt O75469); assay: Human pregnane X receptor (PXR) small molecule agonists, qHTS assay (AID 1346982); also: nearly all actives have a fitted effect of over 35% in size; also: potency is read from the fitted curve at half-maximal effect
Summary of the method: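 Cells: HepG2 stably carrying PXR-Luc. Medium held 5% charcoal-stripped FBS. Compounds in DMSO added after 5 hr plating, incubated 24 hr, then luminescence quantified with ONE-Glo.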

[7] = molecular target: Acetylcholinesterase (Homo sapiens) (UniProt P22303); assay: Acetylcholinesterase (AChE) small molecule antagonists: colormetric cell-based qHTS assay (AID 1347395; calls by dose curve; also: nearly all actives have a fitted effect of over 30% in size)
Summary of the method: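 Endogenous AChE of human neuroblastoma SH-SY5Y cells was measured with an Ellman-type DTNB/acetylthiocholine mix. Compound pretreatment lasted 30 min at 37 C; substrate reaction ran 90 min at 37 C.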

[8] = molecular target: Acetylcholinesterase (Homo sapiens) (UniProt P22303); assay: Acetylcholinesterase (AChE) small molecule antagonists: enzyme-based qHTS assay (AID 1347397; calls by dose curve; also: nearly all actives have a fitted effect of over 55% in size); conditions: Potency: AChE enzyme activity inhibition
Summary of the method: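 Colorimetric DTNB read-out of thiocholine released from acetylthiocholine by recombinant human AChE (50 mU/mL as dispensed). Compounds were preincubated 30 min at RT before substrate/DTNB addition, with a 10 min RT reaction.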

[9] = molecular target: Acetylcholinesterase (Homo sapiens) (UniProt P22303); assay: Acetylcholinesterase (AChE) small molecule antagonists: fluorescence cell-based qHTS assay (AID 1347398; calls by dose curve; also: nearly all actives have a fitted effect of over 50% in size); conditions: Potency: AChE activity
Summary of the method: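 SH-SY5Y, 2,000 cells/well, attached overnight; cmpd 30 min 37 C; acetylthiocholine/Thiolite Green cocktail 40 min RT; fluorescence Ex/Em 490/520 nm.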

[10] = molecular target: Acetylcholinesterase (Homo sapiens) (UniProt P22303); assay: Acetylcholinesterase (AChE) small molecule antagonists: enzyme-based qHTS assay with human liver microsomes (AID 1347399; calls by dose curve; also: nearly all actives have a fitted effect of over 60% in size; also: potency is read from the fitted curve at half-maximal effect); conditions: Potency: qHTS inhibition
Summary of the method: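 Recombinant human AChE (50 mU/mL in the enzyme mix) and human liver microsomes (0.25 mg/mL final) were preincubated with compound and NADPH (0.25 mg/mL final) for 30 min at 37 C. Acetylthiocholine/DTNB was then added; thiocholine was read colorimetrically after 10 min at room temperature.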

[11] = molecular target: Cytochrome P450 2D6 (Homo sapiens) (UniProt P10635); assay: Cytochrome P450 Family 2 Subfamily D Member 6 (CYP2D6) small molecule antagonists: luciferase reporter qHTS assay (AID 1671196); also: nearly all actives have a fitted effect of over 50% in size; also: potency is read from the fitted curve at half-maximal effect
Summary of the method: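 Enzyme and proluciferin substrate were first combined with test chemical for 10 min at room temperature. Adding NADPH regeneration solution started a 1 h reaction, stopped with luciferin detection reagent and read by luminescence 20 min later.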

[12] = molecular target: Cytochrome P450 1A2 (Homo sapiens) (UniProt P05177); assay: Cytochrome P450 Family 1 Subfamily A Member 2 (CYP1A2) small molecule antagonists: luciferase reporter qHTS assay (AID 1671199); also: nearly all actives have a fitted effect of over 50% in size; also: potency is read from the fitted curve at half-maximal effect
Summary of the method: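 Compounds were incubated with CYP1A2 and a luminogenic proluciferin substrate for 10 min at room temperature before the reaction was started with NADPH regeneration solution. After 1 h, detection reagent was added and light output, proportional to CYP activity, was recorded.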

[13] = molecular target: Voltage-gated inwardly rectifying potassium channel KCNH2 (Homo sapiens) (UniProt Q12809); assay: Human Ether-a-go-go-Related Gene (hERG) channel small molecule antagonists: fluorescence cell-based qHTS assay (AID 1671200); also: nearly all actives have a fitted effect of over 50% in size; also: potency is read from the fitted curve at half-maximal effect
Summary of the method: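 Quantitative HTS in hERG-U2OS cells: thallium entry through the channel reports activity, read as continuous 480/540 nm fluorescence over 2 min after stimulus addition.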

[14] = molecular target: Cytochrome P450 3A4 (Homo sapiens) (UniProt P08684); assay: Cytochrome P450 Family 3 Subfamily A Member 4 (CYP3A4) small molecule antagonists: luciferase reporter qHTS assay (AID 1671201)
Summary of the method: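 Inhibition of CYP3A4 is measured as loss of light: the enzyme converts a proluciferin substrate to luciferin, detected luminescently. Reaction ran 1 h at room temperature with NADPH regeneration after a 10 min compound preincubation.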

[15] = molecular target: Cytochrome P450 2C9 (Homo sapiens) (UniProt P11712); assay: Cytochrome P450 Family 2 Subfamily C Member 9 (CYP2C9) small molecule antagonists: luciferase reporter qHTS assay (AID 1671198); also: nearly all actives have a fitted effect of over 50% in size; also: potency is read from the fitted curve at half-maximal effect
Summary of the method: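 P450-Glo proluciferin substrate with CYP2C9 enzyme; 10 min RT preincubation, then NADPH regeneration 1 h at 37C; luciferin detection reagent 20 min RT, luminescence in relative luminescence units.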

[16] = molecular target: Cytochrome P450 2C19 (Homo sapiens) (UniProt P33261); assay: Cytochrome P450 Family 2 Subfamily C Member 19 (CYP2C19) small molecule antagonists: luciferase reporter qHTS assay (AID 1671197); also: nearly all actives have a fitted effect of over 65% in size; also: potency is read from the fitted curve at half-maximal effect
Summary of the method: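 Light output is proportional to CYP2C19 activity: proluciferin substrate is converted to luciferin, then detected by a luciferin detection reagent that also stops the 1 h, 37C NADPH-driven reaction. Ketoconazole serves as positive control.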

[17] = molecular target: Nuclear receptor subfamily 1 group I member 2 (Rattus norvegicus) (UniProt Q9R1A7); assay: Rat pregnane X receptor (rPXR) activation by small molecules, qHTS assay (AID 1346983); conditions: rPXR luciferase reporter cells, One-Glo luminescence, 24 h; max activation: active compounds read high; also: nearly all actives have a fitted effect of over 20% in size
Summary of the method: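 Cell-based rPXR activation assay: rPXR cells, 2,000 per well, rested 5hr at 37 C, then exposed to compounds in DMSO for 24 hr at 37 C. Luciferase activity read by One-Glo luminescence after 30 min at room temperature.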

[18] = molecular target: Nuclear receptor subfamily 1 group I member 2 (Homo sapiens) (UniProt O75469); assay: CYP3A4 induction through human pregnane X receptor (PXR) by small molecules, qHTS assay (AID 1346984); also: nearly all actives have a fitted effect of over 40% in size; also: potency is read from the fitted curve at half-maximal effect
Summary of the method: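 Quantitative HTS in DPX-2 cells, i.e. HepG2 transfected with PXR response element and CYP3A4-promoter luciferase. Compounds in DMSO incubated 24hr at 37C; then P450-Glo CYP3A4 substrate, 3uM final, 3hr; One-Glo luminescence.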

[19] = molecular target: Nuclear receptor subfamily 1 group I member 2 (Homo sapiens) (UniProt O75469); assay: Human pregnane X receptor (PXR) activation by small molecules, qHTS assay (AID 1346985); also: nearly all actives have a fitted effect of over 40% in size
Summary of the method: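 DPX-2 cells (HepG2 co-transfected with a PXR response element and a CYP3A4-promoter luciferase construct) were seeded at 2,000 per well, rested 5 hr at 37C, then exposed to DMSO-dissolved compounds for 24 hr. Activation was read as luciferase luminescence.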
% is scaled to controls: 0 for no effect and ±100 for the full control effect.

Cytochrome P450 2D6 (Homo sapiens), sequence (P10635 whole entry, looked up): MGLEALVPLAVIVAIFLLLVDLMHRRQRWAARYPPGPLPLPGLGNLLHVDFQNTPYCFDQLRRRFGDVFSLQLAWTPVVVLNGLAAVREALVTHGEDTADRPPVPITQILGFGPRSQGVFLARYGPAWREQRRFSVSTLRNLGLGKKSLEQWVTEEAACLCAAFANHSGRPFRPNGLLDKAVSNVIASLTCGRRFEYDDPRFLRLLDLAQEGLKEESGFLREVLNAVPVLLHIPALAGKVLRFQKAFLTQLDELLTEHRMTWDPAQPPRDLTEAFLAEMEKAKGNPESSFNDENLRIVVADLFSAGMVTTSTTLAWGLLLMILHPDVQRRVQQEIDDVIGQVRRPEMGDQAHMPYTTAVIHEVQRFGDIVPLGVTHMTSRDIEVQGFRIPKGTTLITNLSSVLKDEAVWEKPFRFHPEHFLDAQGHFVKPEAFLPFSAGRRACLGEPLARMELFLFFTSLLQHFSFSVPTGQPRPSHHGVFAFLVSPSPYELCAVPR
Acetylcholinesterase (Homo sapiens), sequence (P22303 whole entry, looked up): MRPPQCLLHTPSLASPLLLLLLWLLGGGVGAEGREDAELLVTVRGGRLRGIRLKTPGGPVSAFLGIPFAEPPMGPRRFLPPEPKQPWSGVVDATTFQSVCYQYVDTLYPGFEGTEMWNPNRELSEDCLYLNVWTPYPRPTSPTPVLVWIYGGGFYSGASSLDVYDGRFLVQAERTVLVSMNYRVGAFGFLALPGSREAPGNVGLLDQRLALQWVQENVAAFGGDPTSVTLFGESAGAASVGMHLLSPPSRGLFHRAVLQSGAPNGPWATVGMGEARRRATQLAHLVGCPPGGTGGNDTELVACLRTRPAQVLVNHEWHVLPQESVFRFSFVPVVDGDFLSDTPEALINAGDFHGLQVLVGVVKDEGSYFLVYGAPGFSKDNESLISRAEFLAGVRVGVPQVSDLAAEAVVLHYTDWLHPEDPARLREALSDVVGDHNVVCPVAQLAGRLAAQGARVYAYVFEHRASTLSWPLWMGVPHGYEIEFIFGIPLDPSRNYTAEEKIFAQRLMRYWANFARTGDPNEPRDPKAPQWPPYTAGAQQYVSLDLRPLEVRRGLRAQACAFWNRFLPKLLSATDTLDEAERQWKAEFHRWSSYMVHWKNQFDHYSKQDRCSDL
Cytochrome P450 1A2 (Homo sapiens), sequence (P05177 whole entry, looked up): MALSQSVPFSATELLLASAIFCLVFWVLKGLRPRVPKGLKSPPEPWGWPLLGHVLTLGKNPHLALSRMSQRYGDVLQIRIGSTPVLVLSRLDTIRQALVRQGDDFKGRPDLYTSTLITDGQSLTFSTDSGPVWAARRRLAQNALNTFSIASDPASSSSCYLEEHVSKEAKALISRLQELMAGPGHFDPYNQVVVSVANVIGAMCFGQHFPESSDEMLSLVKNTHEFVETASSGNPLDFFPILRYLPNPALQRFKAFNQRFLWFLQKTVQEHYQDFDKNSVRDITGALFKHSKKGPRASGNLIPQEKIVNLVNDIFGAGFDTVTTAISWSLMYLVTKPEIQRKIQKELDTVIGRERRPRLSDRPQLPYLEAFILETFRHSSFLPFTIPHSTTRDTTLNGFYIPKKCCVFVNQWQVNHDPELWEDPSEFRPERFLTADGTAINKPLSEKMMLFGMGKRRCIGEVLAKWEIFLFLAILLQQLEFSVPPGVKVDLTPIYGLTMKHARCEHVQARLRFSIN
Cytochrome P450 2C19 (Homo sapiens), sequence (P33261 whole entry, looked up): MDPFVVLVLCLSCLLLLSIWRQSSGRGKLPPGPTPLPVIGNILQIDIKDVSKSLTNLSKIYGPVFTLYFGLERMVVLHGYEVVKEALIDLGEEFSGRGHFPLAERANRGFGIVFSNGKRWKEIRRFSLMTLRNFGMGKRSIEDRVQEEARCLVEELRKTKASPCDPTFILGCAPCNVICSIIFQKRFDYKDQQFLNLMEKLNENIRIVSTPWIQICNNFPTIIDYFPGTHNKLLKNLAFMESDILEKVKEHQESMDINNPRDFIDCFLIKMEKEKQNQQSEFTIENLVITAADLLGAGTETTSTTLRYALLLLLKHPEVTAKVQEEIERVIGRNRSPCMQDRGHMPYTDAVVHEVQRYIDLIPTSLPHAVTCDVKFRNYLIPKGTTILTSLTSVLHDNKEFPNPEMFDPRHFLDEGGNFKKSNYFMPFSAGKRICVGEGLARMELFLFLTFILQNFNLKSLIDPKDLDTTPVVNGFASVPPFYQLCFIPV
Cytochrome P450 3A4 (Homo sapiens), sequence (P08684 whole entry, looked up): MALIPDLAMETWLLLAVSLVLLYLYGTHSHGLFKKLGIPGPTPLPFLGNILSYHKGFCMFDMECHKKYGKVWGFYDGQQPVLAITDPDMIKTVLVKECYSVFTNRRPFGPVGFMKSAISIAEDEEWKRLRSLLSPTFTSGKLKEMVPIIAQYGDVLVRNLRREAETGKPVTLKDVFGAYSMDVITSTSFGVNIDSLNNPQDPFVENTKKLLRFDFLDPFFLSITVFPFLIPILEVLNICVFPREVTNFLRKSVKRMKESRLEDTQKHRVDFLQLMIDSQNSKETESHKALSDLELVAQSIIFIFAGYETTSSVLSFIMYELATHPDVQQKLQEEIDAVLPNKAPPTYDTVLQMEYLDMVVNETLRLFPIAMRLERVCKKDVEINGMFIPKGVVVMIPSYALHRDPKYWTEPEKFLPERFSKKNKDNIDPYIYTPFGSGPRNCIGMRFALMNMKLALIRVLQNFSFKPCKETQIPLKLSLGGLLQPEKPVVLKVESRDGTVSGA
Nuclear receptor subfamily 1 group I member 2 (Homo sapiens), sequence (O75469 whole entry, looked up): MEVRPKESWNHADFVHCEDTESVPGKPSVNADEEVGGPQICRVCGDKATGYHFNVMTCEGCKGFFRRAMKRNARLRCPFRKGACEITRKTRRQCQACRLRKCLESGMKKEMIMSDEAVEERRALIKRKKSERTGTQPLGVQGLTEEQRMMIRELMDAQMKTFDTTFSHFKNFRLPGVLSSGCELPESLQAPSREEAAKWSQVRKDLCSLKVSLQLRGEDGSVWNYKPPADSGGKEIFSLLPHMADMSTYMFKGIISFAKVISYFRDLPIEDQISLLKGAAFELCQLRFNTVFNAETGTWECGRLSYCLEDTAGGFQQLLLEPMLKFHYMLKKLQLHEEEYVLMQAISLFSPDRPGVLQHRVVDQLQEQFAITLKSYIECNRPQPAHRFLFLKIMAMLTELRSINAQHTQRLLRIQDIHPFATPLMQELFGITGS
Voltage-gated inwardly rectifying potassium channel KCNH2 (Homo sapiens), sequence (Q12809 whole entry, looked up): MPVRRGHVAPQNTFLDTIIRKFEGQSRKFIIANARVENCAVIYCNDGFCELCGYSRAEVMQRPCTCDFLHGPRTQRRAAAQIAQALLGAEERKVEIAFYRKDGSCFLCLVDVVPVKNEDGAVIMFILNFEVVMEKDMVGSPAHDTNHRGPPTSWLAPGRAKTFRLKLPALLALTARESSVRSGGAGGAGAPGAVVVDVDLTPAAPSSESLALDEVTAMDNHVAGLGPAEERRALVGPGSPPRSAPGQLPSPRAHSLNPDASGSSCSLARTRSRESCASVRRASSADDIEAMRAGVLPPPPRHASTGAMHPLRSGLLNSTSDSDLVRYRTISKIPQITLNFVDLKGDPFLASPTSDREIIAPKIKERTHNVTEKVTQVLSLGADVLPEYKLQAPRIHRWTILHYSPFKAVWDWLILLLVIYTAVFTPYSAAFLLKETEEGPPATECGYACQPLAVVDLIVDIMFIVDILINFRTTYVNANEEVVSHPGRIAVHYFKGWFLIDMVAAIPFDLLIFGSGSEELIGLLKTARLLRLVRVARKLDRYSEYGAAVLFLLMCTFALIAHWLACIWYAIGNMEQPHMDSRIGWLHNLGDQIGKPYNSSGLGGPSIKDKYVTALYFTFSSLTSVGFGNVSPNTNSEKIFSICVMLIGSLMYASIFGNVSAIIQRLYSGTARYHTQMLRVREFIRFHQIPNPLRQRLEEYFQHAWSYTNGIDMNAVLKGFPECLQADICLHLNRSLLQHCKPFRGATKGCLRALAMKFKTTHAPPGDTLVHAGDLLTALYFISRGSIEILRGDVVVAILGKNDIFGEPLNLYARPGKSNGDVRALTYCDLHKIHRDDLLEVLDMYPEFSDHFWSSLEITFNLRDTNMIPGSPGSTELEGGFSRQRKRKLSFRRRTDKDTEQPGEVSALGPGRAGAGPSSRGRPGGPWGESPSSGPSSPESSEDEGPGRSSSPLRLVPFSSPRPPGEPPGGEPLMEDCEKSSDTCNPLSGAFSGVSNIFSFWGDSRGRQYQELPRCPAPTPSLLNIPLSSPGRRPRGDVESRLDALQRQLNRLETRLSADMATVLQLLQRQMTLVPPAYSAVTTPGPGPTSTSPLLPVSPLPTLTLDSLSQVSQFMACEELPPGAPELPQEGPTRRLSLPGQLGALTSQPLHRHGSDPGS
Cytochrome P450 2C9 (Homo sapiens), sequence (P11712 whole entry, looked up): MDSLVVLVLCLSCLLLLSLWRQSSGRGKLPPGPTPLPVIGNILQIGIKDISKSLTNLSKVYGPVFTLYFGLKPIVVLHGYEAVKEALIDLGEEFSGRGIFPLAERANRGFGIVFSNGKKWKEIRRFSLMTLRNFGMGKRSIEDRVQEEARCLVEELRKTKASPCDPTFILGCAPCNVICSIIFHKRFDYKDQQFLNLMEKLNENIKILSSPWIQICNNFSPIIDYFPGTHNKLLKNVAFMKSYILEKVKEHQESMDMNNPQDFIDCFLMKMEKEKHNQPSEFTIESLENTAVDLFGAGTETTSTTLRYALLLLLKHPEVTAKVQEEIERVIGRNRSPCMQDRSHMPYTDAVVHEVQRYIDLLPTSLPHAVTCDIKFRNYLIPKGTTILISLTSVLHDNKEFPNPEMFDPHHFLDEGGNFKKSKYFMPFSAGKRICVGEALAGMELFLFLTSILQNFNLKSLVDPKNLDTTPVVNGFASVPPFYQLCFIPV

O=C(NC(=O)c1c(F)cccc1F)Nc1cc(Cl)c(Oc2ncc(C(F)(F)F)cc2Cl)c(Cl)c1
inactive: Potency [1] | Potency [2] | Potency [4] | Potency [5] | Potency [7] | Potency [8] | Potency [9] | Potency [10] | Potency [11] | Potency [12] | Potency [13] | Potency [14]
active: Potency [3] 52.2 µM | Potency [6] 8.27 µM

C=CC(C)=O
inactive: Potency [1] | Potency [2] | Potency [3] | Potency [4] | Potency [5] | Potency [6] | Potency [8] | Potency [9] | Potency [10] | Potency [11] | Potency [15] | Potency [13]

CCCN(CCCl)c1c([N+](=O)[O-])cc(C(F)(F)F)cc1[N+](=O)[O-]
active: Potency [6] 21.7 µM | Potency [16] 17.8 µM | Potency [15] 20 µM | Potency [12] 12.6 µM
inactive: Potency [1] | Potency [2] | Potency [3] | Potency [4] | Potency [5] | Potency [7] | Potency [8] | Potency [9] | Potency [10] | Potency [13]

C[C@]12CC[C@H]3[C@@H](CCC4=CC(=O)CC[C@@H]43)[C@@H]1CC[C@@H]2OC(=O)CCC1CCCCC1
inactive: Potency [1] | Potency [2] | Potency [3] | Potency [4] | Potency [5] | Potency [7] | Potency [8] | Potency [10] | Potency [11] | Potency [14]
active: Potency [15] 17.4 µM

O=C(CBr)OCc1ccccc1
active: Potency [15] 35.6 µM
inactive: Potency [1] | Potency [2] | Potency [3] | Potency [4] | Potency [5] | Potency [8] | Potency [9] | Potency [10] | Potency [11] | Potency [12] | Potency [13] | Potency [14]

C#CCOC(C(=O)OCCN(C)C)(c1ccccc1)c1ccccc1
inactive: Potency [1] | Potency [2] | Potency [3] | Potency [4] | Potency [5] | max activation [17] -6.97% | Potency [19] | Potency [12]
active: Potency [18] 15.8 µM | Potency [11] 3.47 µM | Potency [16] 1.95 µM | Potency [15] 2.19 µM

CC(C)(C)c1cc([N+](=O)[O-])cc([N+](=O)[O-])c1O
inactive: Potency [2] | Potency [4] | Potency [7] | Potency [8] | Potency [9] | Potency [10] | Potency [11] | Potency [13]
active: Potency [1] 6.84 µM | Potency [3] 17.2 µM | Potency [5] 21.6 µM | Potency [16] 56.2 µM | Potency [15] 17.8 µM | Potency [12] 56.2 µM

C=CC(=O)OC(C)(C)C
active: Potency [16] 30.6 µM | Potency [12] 2.43 µM
inactive: Potency [1] | Potency [2] | Potency [3] | Potency [4] | Potency [5] | Potency [6] | Potency [8] | Potency [10] | Potency [11] | Potency [13]

CC(=O)CCC(C)=O
inactive: Potency [1] | Potency [2] | Potency [3] | Potency [4] | Potency [5] | Potency [8] | Potency [9] | Potency [10] | Potency [11] | Potency [16] | Potency [15] | Potency [12] | Potency [13] | Potency [14]

O=[N+]([O-])C(Br)(CO)CO
active: Potency [3] 61.1 µM | Potency [10] 71 µM | Potency [16] 6.33 µM | Potency [15] 5.03 µM | Potency [12] 17.8 µM
inactive: Potency [1] | Potency [2] | Potency [4] | Potency [5] | max activation [17] -5.03% | Potency [18] | Potency [19] | Potency [9] | Potency [11] | Potency [13] | Potency [14]

CCOC(=O)COc1cc(-c2nn(C)c(OC(F)F)c2Cl)c(F)cc1Cl
inactive: Potency [1] | Potency [2] | Potency [3] | Potency [4] | Potency [5] | Potency [7] | Potency [8] | Potency [10]
active: Potency [16] 31.7 µM | Potency [15] 6.33 µM | Potency [12] 1.78 µM | Potency [13] 34.7 µM

CC1Sc2c(C(=O)O)c(=O)c3cc(F)c(N4CCNCC4)cc3n21 (stereo not drawn)
inactive: Potency [1] | Potency [2] | Potency [3] | Potency [4] | Potency [5] | Potency [7] | Potency [8] | Potency [9] | Potency [10] | Potency [11] | Potency [16] | Potency [12] | Potency [13] | Potency [14]
